# The supplement of paper PMC6555819
# How the values were obtained:
# Test in all cases: PBM binding z-score (relative to random genomic background probes); higher = stronger binding; sequences stand for … in GC…GCGATTGACAGCGTAGAATGAAGG
# [1] = tested on: FXR:RXRa (NR concentration 270 nM, RXRa partner concentration 90 nM)
# Outline: (§1)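 Binding z-scores take random background probes as their reference. They come from custom Agilent 4×180K protein-binding microarrays incubated 1 h with ligand-free nuclear receptor dimers, with antibodies against each partner (one per run) detecting binding. Scanned fluorescence was regression-normalized.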
# [2] = tested on: LXRa:RXRa (NR concentration 270 nM, RXRa partner concentration 90 nM)
# Outline: as §1
# [3] = tested on: LXRa homodimer (NR concentration 270 nM)
# Outline: as §1
# [4] = tested on: LXRb homodimer (NR concentration 270 nM)
# Outline: as §1
# [5] = tested on: PPARa:RXRa (NR concentration 270 nM, RXRa partner concentration 90 nM)
# Outline: as §1
# [6] = tested on: PPARg:RXRa (NR concentration 180 nM, RXRa partner concentration 90 nM)
# Outline: as §1
# [7] = tested on: PPARg:RXRa 270nM:90nM, anti-RXR (NR concentration 270 nM, RXRa partner concentration 90 nM)
# Outline: as §1
# [8] = tested on: PPARg:RXRa 30nM:10nM, anti-RXR (NR concentration 30 nM, RXRa partner concentration 10 nM)
# Outline: as §1
# [9] = tested on: PPARg:RXRa 90nM:30nM, anti-RXR (NR concentration 90 nM, RXRa partner concentration 30 nM)
# Outline: as §1
sequence,measurement,setting,value
TCTAGTTGGTCACGGGGGTCACACACGACGGGTA,PBM binding z-score,[1],5.12
same,PBM binding z-score,[2],4.95
same,PBM binding z-score,[3],2.06
same,PBM binding z-score,[4],9.37
same,PBM binding z-score,[5],5.15
same,PBM binding z-score,[6],5.57
same,PBM binding z-score,[7],6.09
same,PBM binding z-score,[8],4.82
same,PBM binding z-score,[9],5.65
GATACAGGGTCAAGGCCAGAGTACGCGTATTGAT,PBM binding z-score,[1],6.67
same,PBM binding z-score,[2],4.16
same,PBM binding z-score,[3],0.173
same,PBM binding z-score,[4],-0.282
same,PBM binding z-score,[5],5.44
same,PBM binding z-score,[6],5.85
same,PBM binding z-score,[7],5.43
same,PBM binding z-score,[8],2.04
same,PBM binding z-score,[9],4.11
CCTTACGGGTCACTGACAGCTTATAGCATTTGGA,PBM binding z-score,[1],5.14
same,PBM binding z-score,[2],3.38
same,PBM binding z-score,[3],0.0209
same,PBM binding z-score,[4],-0.0269
same,PBM binding z-score,[5],4.99
same,PBM binding z-score,[6],4.12
same,PBM binding z-score,[7],4.15
same,PBM binding z-score,[8],1.74
same,PBM binding z-score,[9],3.11
CTCGAAAGGTCGTGGTCAGGTGAGTATACCAAAC,PBM binding z-score,[1],5.9
same,PBM binding z-score,[2],4.27
same,PBM binding z-score,[3],0.0394
same,PBM binding z-score,[4],0.247
same,PBM binding z-score,[5],5.02
same,PBM binding z-score,[6],3.26
same,PBM binding z-score,[7],4.6
same,PBM binding z-score,[8],1.21
same,PBM binding z-score,[9],3.34
CCTAGTTGGTCAAGGTCCCACACGCTATAGGTAC,PBM binding z-score,[1],0.27
same,PBM binding z-score,[2],0.395
same,PBM binding z-score,[3],0.55
same,PBM binding z-score,[4],-0.02
same,PBM binding z-score,[5],0.398
same,PBM binding z-score,[6],0.782
same,PBM binding z-score,[7],0.497
same,PBM binding z-score,[8],-0.0168
same,PBM binding z-score,[9],0.409
CTTAGTTGGTCAGGAGGTCACACACCGGATATGA,PBM binding z-score,[1],3.89
same,PBM binding z-score,[2],3.72
same,PBM binding z-score,[3],2.38
same,PBM binding z-score,[4],0.947
same,PBM binding z-score,[5],4.35
same,PBM binding z-score,[6],4.41
same,PBM binding z-score,[7],4.69
same,PBM binding z-score,[8],2.41
same,PBM binding z-score,[9],4.39
CAAAATAGGTCAAGAGGTCAAAGTCCGCTTCCCG,PBM binding z-score,[1],7.64
same,PBM binding z-score,[2],6.57
same,PBM binding z-score,[3],6.23
same,PBM binding z-score,[4],2.46
same,PBM binding z-score,[5],6.57
same,PBM binding z-score,[6],9.42
same,PBM binding z-score,[7],8.19
same,PBM binding z-score,[8],6.55
same,PBM binding z-score,[9],8.11
ATCGAAAGGTCGTGAGGTGAGTACACAGAAAGGC,PBM binding z-score,[1],4.79
same,PBM binding z-score,[2],4.23
same,PBM binding z-score,[3],0.197
same,PBM binding z-score,[4],0.501
same,PBM binding z-score,[5],5.02
same,PBM binding z-score,[6],3.98
same,PBM binding z-score,[7],4.57
same,PBM binding z-score,[8],1.74
same,PBM binding z-score,[9],3.26
CGTCAAAGTTCATGGTAACGTAACAGAAAGCAGC,PBM binding z-score,[1],6.57
same,PBM binding z-score,[2],5.67
same,PBM binding z-score,[3],3.17
same,PBM binding z-score,[4],1.2
same,PBM binding z-score,[5],4.95
same,PBM binding z-score,[6],5.02
same,PBM binding z-score,[7],5.36
same,PBM binding z-score,[8],2.39
same,PBM binding z-score,[9],4.08
CAAACTAGGCCAAGGTCAAAGTCGGTTTGTGCCA,PBM binding z-score,[1],4.09
same,PBM binding z-score,[2],3.76
same,PBM binding z-score,[3],2.16
same,PBM binding z-score,[4],0.128
same,PBM binding z-score,[5],4.79
same,PBM binding z-score,[6],6.27
same,PBM binding z-score,[7],6.01
same,PBM binding z-score,[8],3.89
same,PBM binding z-score,[9],5.74
CCTACTGGGCCACGAAAGGGCATTGATTCAGTGA,PBM binding z-score,[1],-0.208
same,PBM binding z-score,[2],0.621
same,PBM binding z-score,[3],-0.166
same,PBM binding z-score,[4],-1.21
same,PBM binding z-score,[5],1.7
same,PBM binding z-score,[6],1.78
same,PBM binding z-score,[7],1.95
same,PBM binding z-score,[8],0.197
same,PBM binding z-score,[9],0.806
GCTGCTAGGTCAGGTTGGTCAGCTAACGGGTACG,PBM binding z-score,[1],1.01
same,PBM binding z-score,[2],0.656
same,PBM binding z-score,[3],-0.0662
same,PBM binding z-score,[4],-0.325
same,PBM binding z-score,[5],1.52
same,PBM binding z-score,[6],0.389
same,PBM binding z-score,[7],0.622
same,PBM binding z-score,[8],-0.261
same,PBM binding z-score,[9],0.176
ACTCGGAGGACAAAGGTAAGAGCTACGCCAGTGA,PBM binding z-score,[1],-0.107
same,PBM binding z-score,[2],-0.113
same,PBM binding z-score,[3],-0.383
same,PBM binding z-score,[4],-0.762
same,PBM binding z-score,[5],1.12
same,PBM binding z-score,[6],2.52
same,PBM binding z-score,[7],3.87
same,PBM binding z-score,[8],1.74
same,PBM binding z-score,[9],3.83
TCTACTTGGTCACGGAGGTCACACACGACGGGTA,PBM binding z-score,[1],3.59
same,PBM binding z-score,[2],3.73
same,PBM binding z-score,[3],3.08
same,PBM binding z-score,[4],1.3
same,PBM binding z-score,[5],3.99
same,PBM binding z-score,[6],3.67
same,PBM binding z-score,[7],4.1
same,PBM binding z-score,[8],3.72
same,PBM binding z-score,[9],3.83
CGTCAAAGTTCAAGGTAAAGTAACAGAAAGCAGC,PBM binding z-score,[1],5.75
same,PBM binding z-score,[2],5.37
same,PBM binding z-score,[3],2.35
same,PBM binding z-score,[4],0.837
same,PBM binding z-score,[5],4.4
same,PBM binding z-score,[6],4.51
same,PBM binding z-score,[7],5.07
same,PBM binding z-score,[8],2.5
same,PBM binding z-score,[9],3.89
